Hit rate of the full screen: of about 5,500 compounds, about 2,000 (36%) were called active. Not shown: some 18% with an inconclusive outcome. No stated cut-off is given here; in the data, active means normalized growth mostly below about 0.91 (no sharp cut-off); inconclusive means no clear call, values can overlap the other calls; inactive means mostly above about 0.92. The list shows a part of the results.
Test: chemical genetic growth profiling, strain panel (AID 1159580);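 further: tested at 20 µM; growth read once vehicle control cultures reached saturation at 30 °C; 1 = growth at the plate median or of vehicle wells; lower values mean less growth of the strain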
Conditions: S. cerevisiae deletion strains, growth OD

Measured: normalized growth

COc1ccc2c(=O)ccoc2c1
inactive: locus YAL013W, strain DEP1, active compounds read low 1.02 | locus YAL021C, strain ccr4, active compounds read low 1.02 | locus YAL026C, strain drs2, active compounds read low 1.02 | locus YAL030W, strain snc1, active compounds read low 1.01 | locus YBL061C, strain skt5, active compounds read low 1.01 | locus YBR009C, strain hhf1, active compounds read low 1.02 | locus YBR021W, strain FUR4, active compounds read low 0.979 | locus YBR023C, strain chs3, active compounds read low 1.02 | locus YBR171W, strain sec66, active compounds read low 1.04 | locus YBR229C, strain ROT2, active compounds read low 1.01 | locus YBR231C, strain swc5, active compounds read low 1.01 | locus YBR279W, strain paf1, active compounds read low 1.02 | locus YCL011C, strain gbp2, active compounds read low 1.02 | locus YCL016C, strain dcc1, active compounds read low 1.02 | locus YCL029C, strain bik1, active compounds read low 1.01 | locus YCL061C, strain MRC1, active compounds read low 1.02 | locus YCL069W, strain vba3, active compounds read low 1.02 | locus YCR088W, strain abp1, active compounds read low 1.03 | locus YDL005C, strain med2, active compounds read low 1.02 | locus YDL035C, strain GPR1, active compounds read low 1 | locus YDL040C, strain nat1, active compounds read low 1.02 | locus YDL074C, strain BRE1, active compounds read low 1.02 | locus YDL101C, strain DUN1, active compounds read low 1.02 | locus YDL134C, strain PPH21, active compounds read low 1.02 | locus YDL185W, strain tfp1, active compounds read low 1.01 | locus YDL192W, strain arf1, active compounds read low 1.01 | locus YDR001C, strain nth1, active compounds read low 1.02 | locus YDR069C, strain doa4, active compounds read low 1.02 | locus YDR101C, strain arx1, active compounds read low 0.995 | locus YDR137W, strain rgp1, active compounds read low 1.03 | locus YDR150W, strain NUM1, active compounds read low 1.03 | locus YDR159W, strain sac3, active compounds read low 1.04 | locus YDR162C, strain NBP2, active compounds read low 1.02 | locus YDR195W, strain ref2 1.08 | locus YDR297W, strain sur2, active compounds read low 1.02 | locus YDR318W, strain mcm21, active compounds read low 0.992 | locus YDR334W, strain swr1, active compounds read low 1.02 | locus YDR335W, strain msn5, active compounds read low 1.02 | locus YDR388W, active compounds read low 1.01 | locus YDR392W, strain spt3, active compounds read low 1.04 | locus YDR502C, strain sam2, active compounds read low 1.01 | locus YEL003W, strain gim4, active compounds read low 1.02 | locus YEL037C, strain rad23, active compounds read low 1.02 | locus YEL061C, strain CIN8 (second series), active compounds read low 1.02 | locus YEL061C, strain CIN8, active compounds read low 1.01 | locus YER015W, strain faa2, active compounds read low 1.03 | locus YER016W, strain bim1, active compounds read low 1.02 | locus YER110C, active compounds read low 1.01 | locus YER111C, strain swi4, active compounds read low 1.01 | locus YER155C, strain BEM2 (second series), active compounds read low 1 | locus YER155C, strain BEM2, active compounds read low 1.02 | locus YER167W, strain BCK2, active compounds read low 1.04 | locus YFR010W, strain ubp6, active compounds read low 1.03 | locus YGL078C, strain dbp3, active compounds read low 1.02 | locus YGL086W, strain mad1, active compounds read low 1.01 | locus YGL167C, strain pmr1, active compounds read low 1.03 | locus YGL173C, strain kem1, active compounds read low 1.02 | locus YGL227W, strain vid30, active compounds read low 1.03 | locus YGL240W, strain doc1, active compounds read low 1.02 | locus YGL248W, strain PDE1, active compounds read low 1.02 | locus YGL253W, strain hxk2, active compounds read low 1.02 | locus YGR078C, strain PAC10, active compounds read low 0.997 | locus YGR135W, strain pre9, active compounds read low 0.978 | locus YGR229C, strain SMI1, active compounds read low 1.04 | locus YGR252W, strain gcn5, active compounds read low 0.825 | locus YHR013C, strain ard1, active compounds read low 1.08 | locus YHR027C, strain rpn1, active compounds read low 1.03 | locus YHR030C, strain SLT2, active compounds read low 1.02 | locus YHR079C, strain IRE1 (second series), active compounds read low 0.998 | locus YHR094C, strain hxt1, active compounds read low 1.01 | locus YHR129C, strain ARP1, active compounds read low 1.01 | locus YHR142W, strain chs7, active compounds read low 1.03 | locus YHR200W, strain rpn10, active compounds read low 0.997 | locus YIL066C, strain RNR3, active compounds read low 1.01 | locus YIL073C, strain SPO22, active compounds read low 1.04 | locus YIL125W, strain kgd1, active compounds read low 1.02 | locus YIR030C, strain dcg1, active compounds read low 1.01 | locus YJL092W, strain hpr5, active compounds read low 1.02 | locus YJL095W, strain BCK1 (second series), active compounds read low 1.02 | locus YJL095W, strain BCK1, active compounds read low 0.991 | locus YJL115W, strain asf1, active compounds read low 1.01 | locus YJL129C, strain trk1, active compounds read low 1.06 | locus YJL134W, strain LCB3, active compounds read low 1.02 | locus YJL154C, strain vps35, active compounds read low 1.03 | locus YJL164C, strain tpk1, active compounds read low 1.03 | locus YJL166W, strain qcr8, active compounds read low 1.02 | locus YJL168C, strain set2, active compounds read low 1.01 | locus YJL187C, strain SWE1 (second series), active compounds read low 1.01 | locus YJL187C, strain SWE1, active compounds read low 1.02

From PubChem BioAssay AID1159580 (chemical genetic matrix, 2015)
